The structures appear in SMILES notation. Among all 360,000 compounds or so, about 25,000 (6.9%) were called active. Another 9% or so got no clear call; they are omitted. The full list was thinned out, with actives kept by preference. Values without a mark were called inactive. Calls come from the whole dose curve; as a rule, active = well fitted inhibition curve with a large enough effect; inconclusive = small, poorly fitted or top-dose-only effect; inactive = flat fitted curve, though single readings scatter.
Potency is the fitted concentration of half-maximal effect.

Luciferin 4-monooxygenase (Photinus pyralis), sequence (P08659 whole entry, looked up): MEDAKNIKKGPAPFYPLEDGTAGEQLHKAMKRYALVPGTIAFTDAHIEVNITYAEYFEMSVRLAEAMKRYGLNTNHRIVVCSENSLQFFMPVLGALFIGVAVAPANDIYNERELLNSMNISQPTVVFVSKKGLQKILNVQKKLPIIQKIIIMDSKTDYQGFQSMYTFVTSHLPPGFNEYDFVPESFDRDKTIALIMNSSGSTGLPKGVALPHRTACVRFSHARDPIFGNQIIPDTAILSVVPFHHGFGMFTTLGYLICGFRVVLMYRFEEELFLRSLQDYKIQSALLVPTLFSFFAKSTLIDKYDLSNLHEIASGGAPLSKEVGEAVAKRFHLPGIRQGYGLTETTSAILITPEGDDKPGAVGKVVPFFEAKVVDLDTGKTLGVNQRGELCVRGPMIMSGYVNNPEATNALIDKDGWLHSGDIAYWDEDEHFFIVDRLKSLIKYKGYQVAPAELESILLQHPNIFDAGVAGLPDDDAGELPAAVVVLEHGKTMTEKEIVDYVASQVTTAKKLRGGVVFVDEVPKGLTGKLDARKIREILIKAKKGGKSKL

This assay has as its target Luciferin 4-monooxygenase (Photinus pyralis) (UniProt P08659). Put plainly: qHTS profiling assay for firefly luciferase inhibitor/activator using purifed enzyme and Km concentrations of substrates (counterscreen for miR-21 project).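 For activity change, negative = inhibition: plate controls were vehicle for no effect and reference inhibitor for full effect.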 Note: nearly all actives have a fitted effect of over 55% in size. The following applies: purified FLuc, luminescence inhibition; series mostly up to 57.5 µM; activity change, negative = inhibition: at the top concentration. An outline of the steps: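 Biochemical qHTS of compounds, final roughly 60 µM downward over six points, against 10 nM purified firefly luciferase using Km concentrations of substrates (10 uM D-luciferin, 10 uM ATP) in Tris acetate pH 7.5 buffer; luminescence output.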
(In general: qHTS replaces the single test concentration by a dilution series.)
In the case of `O=C(c1cc(-c2cccs2)on1)N1CCCCC1`, the Potency was 23.9 µM (active).
Turning to `Cc1ccc(S(=O)(=O)N2CCOCC2)cc1NC(=O)CSc1nnc(N)s1`, the “activity change, negative = inhibition” value is 2.58%.
As to `Cc1cccc(C(=O)N2CCc3c([nH]c4ccccc34)C2CC(C)C)n1` (configuration not stated), the Potency was 16.9 µM (active).
Regarding `C(=N\n1cnnc1)/c1cccnc1`, the “activity change, negative = inhibition” value is 0.209%.
Same read-out and setting: for `Cc1cccc(N2CCN(c3c(CN4CCCC4)c(=O)oc4ccccc34)CC2)c1C` the value was -0.54%.
Consider `COc1ccc(OC)c(-c2nc(C(N)=O)c3c(n2)n(-c2ccc4c(c2)OCO4)c(=O)n3C)c1`, for which the “activity change, negative = inhibition” value was 1.35%.
`CC1CCCCN1CC(=O)N1CCCc2c1c(=O)oc1ccc(OCc3ccccc3)cc21` (configuration not stated): the “activity change, negative = inhibition” value was -1.68%.
The same measure, in the same setting: for `CC(=O)c1sc(NC(=O)C2=NN(c3ccccc3)C(=O)CC2)nc1C` the value was -8.27%.
Consider `COc1ccc(-c2nc3ccccc3c(=O)n2CCc2ccc(O)cc2)cc1`, for which the Potency is 21.3 µM (active).
For the molecule `c1ccc(-n2nc3ccccc3n2)cc1`, the Potency was 19 µM (active).
On to `CCOc1ccc(C(=O)Nc2cc(OC)ccc2OC)cc1`, for which the Potency is 19 µM (active).
For the molecule `Cc1ccccc1CNC(=O)C1CCCN(S(=O)(=O)N(C)c2ccc(F)cc2)C1` (configuration not stated), the “activity change, negative = inhibition” value was 4.61%.
As to `Cc1ccc(-c2noc(-c3nnn(-c4cccc(C(F)(F)F)c4)c3N)n2)cc1`, the “activity change, negative = inhibition” value was 0.761%.
On to `CCOC(=O)c1ccc(NC(=O)CCn2cnnn2)cc1`, for which the “activity change, negative = inhibition” value was 2.52%.
The same measure, in the same setting: under `COc1ccc(C/C(C)=N/NC(=O)c2ccncc2)cc1` stands 0.213%; under `Cc1ccc(NC(=O)Cn2c(=O)n(-c3ccccc3)c(=O)c3c4c(sc32)CCCC4)cc1`, 2.01%.
As for `Cc1cc(C)nc(S/C=C/C(=O)c2ccccc2)n1`, the Potency is 3.79 µM (active).
In the case of `CS(=O)(=O)c1ccc(-c2nnn(CC(=O)Nc3ccc4c(c3)OCCO4)n2)cc1`, the “activity change, negative = inhibition” value was -1.07%.
Same read-out and setting: under `COCCNc1ncnc2c1c(-c1ccccc1)cn2-c1ccc(C)c(Cl)c1` stands -12.8%; under `COc1cc(C(=O)N2CCN(C(=O)COc3cccc(C)c3)CC2)cc(OC)c1OC`, 3.42%.
Turning to `Cn1ncc(Br)c1C(=O)NCc1cccs1`, the “activity change, negative = inhibition” value is -1.21%.
As to `O=C(N/N=C/c1cccnc1)c1cc2ccccc2cc1O`, the Potency is 5.36 µM (active).
For `Cn1c(=O)c2c(nc(SCC(=O)Nc3ccc(F)cc3)n2Cc2ccc(Cl)cc2)n(C)c1=O`, the “activity change, negative = inhibition” value is -3.31%.
Still for that read-out and setting: for `C/C(CC(=O)Nc1cccc(F)c1)=N\NC(=O)C(=O)NC1CCCCC1` the value was -1.86%.
Same read-out and setting: for `CN(CC(=O)Nc1ccc(Cl)cc1)C(=O)c1ccc(COc2ccccc2)cc1` the value was 7.64%; for `CCc1ccc2c(c1)cc(CN(C(=S)Nc1ccccc1Cl)C1CC1)c1nnnn12`, 3.26%.
Still for that read-out and setting: under `Cc1ccc(OCCCCc2c(C)n[nH]c2C)cc1` stands -4.93%; under `COc1ccc(CCCc2nnc(SCc3nc4ccccc4c(=O)[nH]3)n2C)cc1`, 2.77%.
For `COc1ccc(-c2noc(CN(C)S(=O)(=O)c3ccc(C)cc3)n2)cc1`, the “activity change, negative = inhibition” value is -2.32%.
Take `CCOc1ccc(N2CC(C)Cn3c2nc2c3c(=O)n(Cc3c(F)cccc3Cl)c(=O)n2C)cc1` (configuration not stated): the “activity change, negative = inhibition” value was -2.6%.
Same read-out and setting: for `CCOC(=O)C1=C(c2ccccc2)O/C(=C(/C(=O)OC)C(F)(F)F)S1` the value was 0.0843%.
Same read-out and setting: for `COc1ccc(S(=O)(=O)NCc2cccn2Cc2cccc(C)c2)cc1` the value was -0.767%.
Consider `O=C(c1ccc2ccccc2n1)N1CCN(c2ccccc2Cl)CC1`, for which the Potency was 16.9 µM (active).
On to `COC(=O)[C@H](CCSC)NC(=O)Nc1ccc(OC)cc1`, for which the “activity change, negative = inhibition” value is 0.815%.
Still for that read-out and setting: for `COc1ccccc1C(=O)NCCn1cc(SCc2ccccc2Cl)c2ccccc21` the value was -1.75%; for `Cc1ccc(N2CC(c3nnc(Cc4ccccc4Cl)o3)CC2=O)cc1` (configuration not stated), 3.35%.
In the case of `Cc1ccc(-c2csc(NC(=O)c3cccs3)n2)cc1`, the Potency is 10.7 µM (active).
Take `Cc1cc(NS(=O)(=O)c2ccc(NC(=O)c3cccnc3)cc2)nc(C)n1`: the “activity change, negative = inhibition” value was -0.527%.
Take `COc1c(C=O)c(CCN(C)C(=O)c2ccc(F)cc2)cc2c1OCO2`: the “activity change, negative = inhibition” value was 1.83%.
The same measure, in the same setting: for `Cc1cccc(N(C(=O)Cc2cccs2)C(C(=O)NC2CCCC2)c2ccsc2)c1` (configuration not stated) the value was 0.969%.
For `Cc1[nH]n(-c2ccc([N+](=O)[O-])cc2)c(=O)c1C=NCCN1CCN(C(=O)c2ccccc2F)CC1`, the “activity change, negative = inhibition” value is -12%.
On the same count and under the same terms, under `CCOc1ccc(C2C(=O)N(C3CCCCC3)CC(=O)N2CCC2=CCCCC2)cc1OC` (configuration not stated) stands 0.188%; under `O=C(OCC(O)C(O)COC(=O)c1ccccc1)c1ccccc1` (configuration not stated), 1.74%.
Same read-out and setting: under `COc1ccc(/C=N/NC(=O)c2ccc(Cl)cc2)cc1COC(C)=O` stands -13.1%; under `O=C(CSc1ncn[nH]1)Nc1nc(-c2cccc([N+](=O)[O-])c2)cs1`, -12.7%.
For `O=C(CSC(=S)N1CCOCC1)c1ccccc1`, the Potency was 3.01 µM (active).
Consider `CCCCCCCCCCCCCCCC(=O)OC/C=C(C)/C=C/C=C(C)/C=C/C1=C(C)CCCC1(C)C`, for which the “activity change, negative = inhibition” value is -0.543%.
Same read-out and setting: under `CCOc1ccccc1NC(=O)CN1CCN(S(=O)(=O)c2ccc(Br)cc2)CC1` stands -12%; under `COc1cccc(CNC(=O)C2CCN(S(=O)(=O)c3ccc4c(ccn4C)c3)CC2)c1`, -8.5%.
Same read-out and setting: for `Cc1ccc(C(=O)NC2CCN(C(=O)Nc3ccc(F)cc3)CC2)cc1` the value was -1.62%.
`CCN1/C(=C/C(=S)Nc2ccccc2)Sc2ccccc21`: the Potency is 10.7 µM (active).
With `CN(C)c1ccc(C=C2C(=O)OC3(CCCC3)OC2=O)cc1`, the Potency was 23.9 µM (active).

The values above are taken from PubChem BioAssay AID588342 (National Center for Advancing Translational Sciences (NCATS), 2011).
